From PubChem BioAssay come the findings set out here.

Values without a mark were called inactive. Active and inactive are the calls of the source.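 The calls were made as follows: active = z-score of at least 1.8 in each of two replicates, scored against plate mean and spread of sample wells; inactive = the rest.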

This assay can be described thus: viability rescue of complex I mutant cybrids, primary screen, cell-based, galactose medium, ATP luminescence (AID 1645843).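 Also: positive z means more ATP and so rescue of galactose-driven cybrid death.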 The following applies: complex I mutant cybrid cells, 72 h, stronger effect = higher value.
As to `Cn1nccc1NC(=O)Cn1ccc(-c2cnn(-c3ccccc3F)c2)n1`, the z-score is -0.815.

Take `O=C(c1ccc(-n2ccnc2)cc1)N1CCc2[nH]nc(-c3ccccc3)c2C1`: the z-score is -1.

As to `OC1(c2ccccc2)CCN(Cc2ccccc2Cl)C1` (centres undefined), the z-score was -1.11.

As to `CC(C)C1C(=O)N(C)CCN1C(=O)C1(C)CC1` (centres undefined), the z-score is -0.54.

Take `CCCCc1cn(C2CCN(C3CCCC(C)(C)C3)CC2)nn1` (centres undefined): the z-score was -0.56.

Take `Cc1cccc2c(C(=O)N(C)C(C)C)cc(-c3cnc(C(C)(C)C)nc3)nc12`: the z-score is 2.35 (active).

As for `O=C1CN(c2ncnc3nc[nH]c23)CCN1C1CCCCC1`, the z-score is 1.14.

With `Cc1cc(C)c(CN[C@@H](C)C(C)C)c(C)c1CO`, the z-score is -0.51.

Regarding `O=C(CCC1CC1)Nc1ccnn1C1CCCCC1`, the z-score is 0.01.

Regarding `COc1ccccc1N1CCN(C(=O)CCC(C)C)CC1(C)C`, the z-score is 2.31 (active).

Take `CC(C)Cc1cn(C2CCN(C(=O)CC3CCCCCC3)CC2)nn1`: the z-score is 2.74 (active).

In the case of `Cn1ccnc1-c1ccccc1C(=O)N1CCN(Cc2cccc(F)c2)CC1`, the z-score was 0.355.

Regarding `Cc1nsc(NC(=O)N2CCCN(c3ccccc3)CC2)n1`, the z-score was -0.19.

As for `Cc1sc2ncnc(N3CCC(Cn4cc(C(C)(C)N)nn4)CC3)c2c1C`, the z-score was -0.55.

As to `CC(=O)NCCC1CCN(C(=O)C(C)(C)Oc2cc(C)ccc2Cl)CC1`, the z-score is -0.545.

On to `Cn1cc(C(=O)N2CCc3[nH]nc(-c4ccccc4F)c3C2)c2ccccc21`, for which the z-score was -0.945.

Regarding `CC(C)c1n[nH]c2c1CN(C(=O)C1CCCCCC1)CC2`, the z-score was -0.485.

`CCCN1CCC(NCC(CC)(CC)CCC#N)CC1`: the z-score is -0.565.

With `COC(=O)c1ccc(C(=O)N2CCNC(=O)C2Cc2ccccc2)cc1` (centres undefined), the z-score is -0.49.

For `Cc1nsc(NC(=O)N2CCCCC2c2cccc(F)c2)n1` (centres undefined), the z-score is -0.55.

Turning to `COc1cc(C)c(CNC(C)CCCC(C)(C)O)c(C)c1C` (centres undefined), the z-score is -0.435.

On to `CC(C)Oc1ccc(Cl)cc1-c1nnc2ccc(Cl)cn12`, for which the z-score is 0.31.

For the compound `COc1ccccc1CNC(=O)Nc1nnc(C)s1`, the z-score was 4.88 (active).

As to `CCn1ncc2[nH]c(-c3ccc(-c4ccccn4)cc3)nc21`, the z-score is -1.15.

Regarding `Cc1nnc(NC(=O)N(C)CC2COc3ccccc3O2)s1` (centres undefined), the z-score was 0.025.

In the case of `CCc1cc(-c2cccc(C)c2C)nc(N(C)C)n1`, the z-score was 1.21.

Take `CC(C)CC1(CO)CCCN(C(=O)c2cccc(C#CC(C)(C)O)c2)C1` (centres undefined): the z-score was -0.79.

For `CC(C)Oc1ccc(Cl)cc1-c1nnc2ccccn12`, the z-score is -0.805.

On to `O=C(CCn1cnnn1)N1CCc2[nH]nc(-c3ccc4c(c3)OCO4)c2C1`, for which the z-score is 0.465.

Consider `Cc1ccc(Nc2nc(N)nc(-c3ccc(C(=O)N(C)C)cc3)n2)cc1`, for which the z-score is 2.23 (active).

For `CC(CCCC(C)(C)O)CCN1CCC(N(C)CCO)CC1` (centres undefined), the z-score is -0.505.

Consider `COc1ccc(CN[C@@H]2CS(=O)(=O)C[C@H]2O)cc1OCc1ccc(F)cc1`, for which the z-score is -0.735.

Take `CCCC(CCC)C(=O)N1CCC(n2cc(C3CC3)nn2)CC1`: the z-score is -0.125.

In the case of `CCCC(C)CN(CC)C1CCS(=O)(=O)C1` (centres undefined), the z-score is -0.55.

For `O=c1c2ccc(C(F)(F)F)cc2ncn1CCC1CCCCN1C1CCCC1` (centres undefined), the z-score is -0.69.

In the case of `c1ccc(-c2nc3c(cnn3C3CCCCC3)[nH]2)c(Cn2cccn2)c1`, the z-score was 0.525.

As to `CC(CCc1ccc(O)cc1)NC1CCCCCC1` (centres undefined), the z-score is -0.855.

With `OCCCCCNc1nccc(-c2cnn(-c3ccccc3F)c2)n1`, the z-score is -0.905.

In the case of `CCCC(CCC)N[C@H](CO)Cc1ccccc1`, the z-score is -0.345.
